# Several values for one entry are separate records, joined by “and”; a condition that tells them apart may be missing. Equal values may be shown once. In all, about 16,000 compounds went through this assay and about 5,800 (36%) were called active. Not shown: some 23% with an inconclusive outcome. This is one part of the list. Values without a mark were called inactive. The call rests on the fitted dose curve; in most records, active means well fitted curve in the direction sought with a large enough effect; inconclusive means small, poorly fitted or top-dose-only effect, or effect the other way; inactive means no such curve, though single readings can be large or run the other way.
# Molecular target: Cytochrome P450 2C19 (Homo sapiens) (UniProt P33261)
# Test: Cytochrome panel assay with activity outcomes
# Details: recombinant CYP, pro-luciferin dealkylation, luminescence, p450-cyp2c19; series mostly up to 57.1 µM
# On the % scale 0 is the no-effect control and ±100 the full control effect.
# Chain of Cytochrome P450 2C19 (Homo sapiens) (P33261 whole entry, looked up): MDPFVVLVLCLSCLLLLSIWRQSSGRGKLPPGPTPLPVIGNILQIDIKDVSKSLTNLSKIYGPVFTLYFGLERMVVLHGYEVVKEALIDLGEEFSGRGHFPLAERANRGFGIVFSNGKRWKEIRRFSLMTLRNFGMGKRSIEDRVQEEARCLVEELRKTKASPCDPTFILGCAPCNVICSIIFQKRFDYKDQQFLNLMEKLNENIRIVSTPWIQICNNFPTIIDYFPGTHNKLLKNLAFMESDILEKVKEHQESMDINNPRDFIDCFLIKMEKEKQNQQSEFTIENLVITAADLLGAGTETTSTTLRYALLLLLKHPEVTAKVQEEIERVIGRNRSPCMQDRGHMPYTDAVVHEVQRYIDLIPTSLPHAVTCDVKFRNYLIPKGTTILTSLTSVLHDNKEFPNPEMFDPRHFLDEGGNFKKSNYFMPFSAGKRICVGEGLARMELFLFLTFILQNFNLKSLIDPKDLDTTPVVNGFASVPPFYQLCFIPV
Structure (SMILES),AC50,"activity, negative = inhibition"
COC(=O)CC[C@@H](C)[C@H]1CC[C@H]2[C@H]3CC[C@H]4C[C@@H]5CC[C@@]4(C)C3(O5)[C@@H](Br)[C@@H](Br)[C@@]12C,,-31% [at 11.4 µM]
CN1CCN(c2ncc3nc(-c4ccc(Cl)cc4)c(=O)n(Cc4cccs4)c3n2)CC1,inactive,
CCOC(=O)NNC1CC(=O)N(c2ccc(OC)cc2)C1=O (stereo not given),inactive,
COc1ccc(-n2c(=O)c(-c3cccs3)nc3cncnc32)cc1,15.8 µM (active),
OC(CN1CCCCC1)CN1CCCCC1,inactive,
C=C1CC[C@H](O)C/C1=C/C=C1\CCC[C@]2(C)[C@H]1CC[C@H]2[C@@H](C)/C=C\[C@@H](C)C(C)C,inactive,
Cc1c(Br)cc(C(=O)NC2CCCCC2)c(C)c1C,14.1 µM (active),
CC(C)Oc1ccc(CNC(=O)CC(c2ccccc2)c2cc(Cl)ccc2O)cc1 (stereo not given),1.78 µM (active),
O=C(C1CCN(S(=O)(=O)c2cccc3nsnc23)CC1)N1CCn2c1nc1ccccc12,10 µM (active),
NCCS(=O)O,inactive,
CC(=O)Nc1ccc(NC(=O)CSc2ncnn2-c2ccccc2)cc1,25.1 µM (active),
Cc1ccc(NC(=O)N/C=C/c2ccc(Cl)cc2)cc1,inactive,
CCOC(=O)CSc1ncc(OC)c(Sc2ccc(Cl)cc2)n1,1.78 µM (active),
CC[C@H](C)N(C)C(=O)c1cc2ccccc2c(-c2ccccc2Cl)n1,inactive,
CN1CCCC[C@@H]1CCN1CCCCC1,,26.3% [at 11.4 µM]
O=C(O)[C@@H]1[C@@H]2C[C@H]([C@@H](Br)[C@H]2N2C(=O)CCC2=O)[C@@H]1C(=O)O,,39.9% [at 11.4 µM]
c1ccc(-c2nc(N3CCCCCC3)nc(-n3ccnc3)n2)cc1,2 µM (active),
CCCc1cc(C(=O)Cc2nc3ccccc3s2)c(O)cc1O,0.126 µM (active),
O=S(=O)(NCc1cc(-c2ccccc2Cl)no1)c1ccccc1,0.158 µM (active),
CCOc1ccc(C(CC(=O)O)NC(=O)COc2ccccc2)cc1 (stereo not given),inactive,
CC(C)(C)NC[C@H](O)COc1cccc2c1CCCC2=O,inactive,
CC(C)NC[C@H](O)c1ccc(NS(C)(=O)=O)cc1,inactive,
CSc1ccc(NC(=O)NCCCN2CCN(c3ccccc3F)CC2)cc1,15.8 µM (active),
CNC(=O)[C@H](C)[C@@H]1C[C@@]1(C)[C@@H](NC(=O)OCc1ccccc1)c1ccccc1,0.631 µM (active),
C#C[C@@]1(O)CC[C@@H]2[C@@H]3CCC4=C(CCC(=O)C4)[C@H]3CC[C@]21C,0.0631 µM (active),
CC(C)CN1CCC2(CC1)CCN(C(=O)c1cccc(F)c1)CC2,inactive,
CSCC[C@H](NC(=O)c1nn(C)c(=O)c2ccccc12)c1nc2ccccc2[nH]1,14.1 µM (active),
COc1ccc(-c2cc(C3CCN(c4ccc(C(C)=O)cc4[N+](=O)[O-])CC3)[nH]n2)cc1,2.24 µM (active),

Structure (SMILES),AC50,"activity, negative = inhibition"
CCOc1cc(NC(=O)C2CCCCC2)c(OCC)cc1NC(=O)c1ccco1,7.94 µM (active),
CCOC(=O)c1c(-c2ccc(OC)cc2)csc1NC(=O)CCN1C(=O)c2ccccc2C1=O,5.62 µM (active),
NC(N)=NC(N)=Nc1cccc(Cl)c1,inactive,
O=C(Nc1nnc(SCc2ccc(Cl)cc2Cl)s1)C1COc2ccccc2O1 (stereo not given),2.51 µM (active),
C#CCSc1nnc(-c2sc(-c3ccccc3)nc2C)n1C,2.51 µM (active),
CN[C@@H]1[C@H](O[C@@H]2O[C@H](CO)[C@@H](N)[C@H](O)[C@@H]2O)O[C@H]2C[C@@H](N)[C@@H](O[C@H]3[C@@H](O)[C@H](O)[C@H](N)C[C@@H]3N)O[C@H]2[C@H]1O,inactive,
CC(=O)OC[C@@H]1O[C@@H](O/N=C2/C[C@@H](O)[C@@H](O)[C@@H]3[C@@H]4C(=O)N(C(C)(C)C)C(=O)[C@H]4CC[C@@H]23)[C@H](OC(C)=O)[C@H](OC(C)=O)[C@@H]1OC(C)=O,,11.3% [at 11.4 µM]
O=C(Nc1cccc(OC(=O)c2cccnc2)c1)c1cccnc1,inactive,
CCCCn1c(SCC(=O)N2CCCC2)nc2c1c(=O)n(C)c(=O)n2C,inactive,
CCC1CC(CSc2ncn[nH]2)OC1=O (stereo not given),inactive,
C=C[C@H](N)CCC(=O)O,inactive,
COc1cccc(/C=N/NC(=O)c2cccc([N+](=O)[O-])c2)c1OS(=O)(=O)c1ccc(C)cc1,4.47 µM (active),
O=c1ccc(NS(=O)(=O)c2ccc(Cl)cc2)cn1Cc1ccc(Cl)c(Cl)c1,0.251 µM (active),
COc1cccc(Cn2c(=O)c(-c3ccc(Cl)cc3)nc3cnc(N4CCN(C)CC4)nc32)c1,inactive,
Cc1ccc(NC(=O)CCSc2nnc3ccccn23)cc1,0.794 µM (active),
COc1ncc2ncc(=O)n(C)c2n1,inactive,
Cc1nc(SCC(=O)c2cc3ccccc3oc2=O)c(C#N)c(C)c1C(=O)Nc1ccccc1,inactive,
Nc1ncnc2c1ncn2[C@H]1O[C@@H](C(=O)O)[C@@H](O)[C@H]1O,,-9.53% [at 11.4 µM]
COc1ccccc1N1CCN(C[C@@H](O)COc2cccc3ccccc23)CC1,6.31 µM (active) and 7.94 µM (active) and 1.58 µM (active),
COc1ccc2[nH]cc(CCNc3ccnc(-c4ccc(N(C)C)cc4)n3)c2c1,6.31 µM (active),
NC(=O)C(=O)O,inactive,
Cc1cccc(N/C(N)=N/c2nc(C)cc(C)n2)c1,inactive,
COC(=O)[C@@]1(Cc2ccc(OC)cc2)[C@H]2c3cc(C(=O)N4CCCC4)n(CCCNc4ncc(C(F)(F)F)cc4Cl)c3C[C@H]2CN1C(=O)c1ccccc1,3.16 µM (active),
CCCC1(C(=O)OC)C=C2C(=C(C(C)C)C(=O)C2C)CN1 (stereo not given),inactive,
c1csc(CNc2ccnc(-c3ccc4c(c3)OCO4)n2)c1,5.01 µM (active),
CCn1c(CSCc2ccc(C)cc2)nnc1SCC(=O)NCc1ccccc1,14.1 µM (active),
COc1ccc2c(c1OC)C(=O)OC2[C@H]1c2c(cc3c(c2OC)OCO3)CCN1C (stereo not given in full),2.51 µM (active),

# Reference: PubChem BioAssay AID1851 (National Center for Advancing Translational Sciences (NCATS), 2009)
